This is a sample that favours compounds with a hit; in the whole collection about 3.7% have one here.
HepG2 tox = qHTS for Inhibitors of TGF-b: Cytotox Counterscreen; HepG2 CAGA-GFP viability, ATP luminescence, 18 h; Potency, µM (top dose mostly 46.1 µM), inactives show at the top dose activity change, negative = cytotoxicity, most hits filed as cytotoxic; actives 0.76% (n = 410,000)
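HepG2 CAGA-GFP cells (1000/well, DMEM with 1% FBS) received compound, then TGF-beta at 500 pg/mL final, and were incubated 18 hours at 37 degrees C. Viability was read by CellTiter-Glo luminescence. Media-only wells were set as complete cell-killing and DMSO as no toxicity.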
ATXN2 expr inh = Primary qHTS for Inhibitors of ATXN expression | Potency, µM (series often up to 57 µM), for the others: at the highest dose activity change, negative = inhibition, actives largely listed as inhibitors | HEK-293 ATXN2-luciferase reporter, luminescence, 24 h | actives 0.72% (n = 360,000); also: % is scaled to controls: 0 for no effect and ±100 for the full control effect; nearly all actives have a fitted effect of over 55% in size
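qHTS (up to 57 uM final) was run with 24 h compound exposure of reporter cells at 37 °C. Each well was multiplexed: SteadyGlo luminescence measured ATXN2-luciferase expression after a fluorogenic Gly-Phe-AFC viability readout (25 uM final).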
GLP-1R agonist = qHTS of GLP-1 Receptor Agonists; HEK293 GLP-1R CRE-luciferase, luminescence, 4-6 h; cells express a hypersensitive GLP-1R form; Potency, µM (top dose mostly 45.6 µM), for inactives: at the top dose activation, hits mostly activators; actives 0.007% (n = 380,000); also: % of control where 0% means no effect
Target sequence (P43220 whole entry, looked up): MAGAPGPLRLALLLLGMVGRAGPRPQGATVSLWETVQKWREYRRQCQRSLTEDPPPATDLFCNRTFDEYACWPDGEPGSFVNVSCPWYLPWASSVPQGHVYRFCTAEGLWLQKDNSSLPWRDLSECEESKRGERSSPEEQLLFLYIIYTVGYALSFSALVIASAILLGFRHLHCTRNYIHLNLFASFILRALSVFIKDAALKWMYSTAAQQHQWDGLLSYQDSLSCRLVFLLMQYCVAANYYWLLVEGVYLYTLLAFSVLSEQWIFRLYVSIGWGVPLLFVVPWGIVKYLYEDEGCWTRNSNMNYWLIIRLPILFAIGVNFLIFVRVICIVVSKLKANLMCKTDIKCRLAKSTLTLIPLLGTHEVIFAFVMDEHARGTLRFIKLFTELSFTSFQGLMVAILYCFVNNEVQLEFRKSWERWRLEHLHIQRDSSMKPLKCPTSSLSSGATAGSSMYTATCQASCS
S2 tox = Viability Counterscreen for Primary qHTS for Inhibitors of ATXN expression; S2 cells (HEK-293 line with an ATXN2-luciferase reporter) viability, CellTiter-Fluor protease fluorescence, 24 h; actives 0.49% (n = 400,000); Potency, µM (series often up to 56.7 µM), usual class: cytotoxic; also: nearly all actives have a fitted effect of over 40% in size
GLP1R inv ag = qHTS of GLP-1 Receptor Inverse Agonists (Inhibition Mode) | HEK293 GLP-1R CRE-luciferase, luminescence, 24 h; GLP-1R form is constitutively active | actives 1.6% (n = 410,000) | AID 624417, 2012 | Potency, µM (series often up to 38.3 µM), without a hit: at the top dose activity change, negative = inhibition, most hits filed as inhibitors; also: % is scaled to controls: 0 for no effect and ±100 for the full control effect; nearly all actives have a fitted effect of over 55% in size
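HEK293 cells stably co-expressing a cAMP-responsive luciferase reporter and constitutively active GLP-1R were seeded, incubated 12 h, then exposed to compounds for 24 h at 37 C. Luminescence was read 12 min after detection reagent; inverse agonists lower signal.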
TGFb SMAD3 inh = qHTS for Inhibitors of TGF-b; actives 1.2% (n = 410,000); Potency, µM (doses to about 46.1 µM), inactives show at the top dose activity, negative = inhibition, usual class: inhibitors; HepG2 CAGA-GFP TGF-b/SMAD3 reporter, GFP fluorescence, 18 h; TGF-beta stimulated, 500 pg/mL final; also: % is scaled to controls: 0 for no effect and ±100 for the full control effect; nearly all actives have a fitted effect of over 65% in size
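HEPG2 CAGA-GFP cells (1000/well, DMEM with 1% FBS) were pre-incubated 2 h at 37 degrees C, given compound by pin tool, then stimulated with TGF-beta at 500 pg/mL final for 18 h before per-cell GFP fluorescence imaging.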
* hit, by the source's call; i = inactive; ? = inconclusive; . = no result given; ! = a repeat was not active; [ ] = another dose, or the depositor's remark. Calls follow the shape of the dose curve; as a rule, active = well fitted curve in the direction sought with a large enough effect; inconclusive = small, poorly fitted or top-dose-only effect, or another doubt; inactive = no such curve, though single readings can be large; an effect the other way counts as inactive or inconclusive. Potency is read from the fitted curve at half-maximal effect.

SMILES	HepG2 tox	ATXN2 expr inh	GLP-1R agonist	S2 tox	GLP1R inv ag	TGFb SMAD3 inh
O=C(Nc1ccc(OCc2cc(=O)n3c4c(sc3n2)CCCC4)cc1)c1ccc(F)cc1	20.0%	3.2%	0.8%	i	6.7%	23.4%
CC1=NN(c2ccc(C)c(C)c2)C(=O)/C1=C\C=C\c1ccc([N+](=O)[O-])o1	-72.4%	?	-0.6%	3.16µM*	?	10µM*
COc1cc2ncnc(Nc3cccc(Br)c3)c2cc1OC	.	-26.9%	.	.	.	.
C/C(=N\NC(=O)c1nnn(-c2nonc2N)c1-c1cccs1)c1ccc(O)cc1	-24.2%	-23.5%	-1.5%	i	7.94µM*	-21.5%
COc1ccc(OCc2cc(=O)c3ccc4c(c3o2)C=CC(C)(C)O4)cc1OC	-22.9%	-3.9%	8.6%	?	-3.4%	?
COc1ccccc1CNS(=O)(=O)c1cc(CN2C(=O)c3cccnc3C2=O)ccc1OC	5.8%	.	-0.2%	i	11.9%	1.8%
O=C1c2ccccc2C(=O)N1CCC#C/C=C1\c2ccccc2C(=O)N1c1ccccc1	0.9%	-15.5%	-5.1%	28.2µM*	-25.1%	?
O=C(Cc1c[nH]c2ccccc12)N1CCC(n2c(C3CCCO3)nc3cc(C(F)(F)F)ccc32)CC1 (stereo not drawn)	.	.	.	i	.	.
COc1cc2c(cc1OC)C(COc1ccc3c(C)cc(=O)oc3c1)N(C(=O)c1ccccc1C)CC2 (stereo not drawn)	-10.2%	-0.1%	.	i	6.5%	-9.5%
CCOc1ccc(CNC(=O)c2cnc3sc(N4CCOCC4)nn3c2=O)cc1OC	-7.7%	.	.	.	27.2%	0.0%
CS(=O)(=O)N(CCc1ccccc1)CC(=O)Nc1ccc(OCc2ccccc2)cc1	-62.0%	?	8.2%	i	11.2µM*	0.0%
O=C(CCN1C(=O)C2C3C=CC(C4CC34)C2C1=O)Oc1cccc2cccnc12 (stereo not drawn)	6.31µM*	?	0.2%	i	?	5.01µM*
[O-][N+]12CCCc3cccc(c31)CCC2	-3.9%	.	.	.	.	-17.9%
CCOC(=O)c1[nH]c(C)c(C(=O)N2CCc3c([nH]c4ccccc34)C2c2ccccn2)c1C (stereo not drawn)	-23.2%	?	6.6%	?	11.2µM*	?
Nc1nc(SCC(=O)Nc2ccc3c(c2)OCO3)n[nH]1	10µM*	8.1%	-0.9%	i	-6.9%[7.66 µM]	-1.5%
CN1CCN(c2ccc(Cl)cc2NC(=O)c2cc(=O)[nH]c3ccccc23)CC1	-34.0%	-36.4%	17.1%	i	?	6.0%
O=C(CSc1n[nH]c(-c2ccccn2)n1)Nc1cccc(Cl)c1	-17.1%	10µM*	-1.3%	i	-11.5%	?
Cc1ccc(-c2c3c(=O)n(C)c(=O)n(C)c3c3c(C(F)(F)F)nc4ccccc4n23)cc1	-1.4%	-6.6%	.	i	8.0%	10.4%
Cc1cc(N2CCOCC2)ccc1/C=C\[N+](=O)[O-]	17.8µM*	?	-5.2%	?	?	11.2µM*
CCOc1ccc(C(=O)Nc2ccc3oc(-c4ccc5ccccc5c4)nc3c2)cc1	-10.5%	.	.	.	12.2%	-2.2%
Cc1csc(NC(=O)c2ccc(N3CCCC3=O)cc2)n1	-38.1%	.	-5.5%	i	2.24µM*	1.2%
O=C(C(Cc1ccccc1)n1cccc1)N1CCN(Cc2ccccc2)CC1 (stereo not drawn)	-24.4%	-22.8%	-2.1%	i	?	-4.2%
O=[N+]([O-])c1ccc(N/N=C2/CCCCC2c2ccccn2)cc1 (stereo not drawn)	-2.4%	-22.3%	7.3%	?	1.26µM*	-2.4%
COc1ccc(C2c3ccc4ccccc4c3Oc3ncn(CCN(C)C)c(=N)c32)cc1 (stereo not drawn)	-79.9%	-29.3%	26.8%	?	3.98µM*	15.8µM*
CCOC(=O)N1CCN(C(=O)c2ccc(-c3ccccc3OC)nc2N2CCC(N3CCCC(CO)C3)CC2)CC1 (stereo not drawn)	.	.	.	i	.	.
SMILES	HepG2 tox	ATXN2 expr inh	GLP-1R agonist	S2 tox	GLP1R inv ag	TGFb SMAD3 inh
COc1ccc(Br)cc1CNC(=O)CCCn1c(=O)c2cccn2c2ccccc21	-19.0%	.	.	.	-20.5%	0.0%
Cc1cc([N+](=O)[O-])ccc1NC(=S)NC(=O)C(c1ccccc1)c1ccccc1	-3.7%	?	-4.7%	i	10µM*	?
N[C@H](Cc1cc(I)c(Oc2ccc(O)c(I)c2)c(I)c1)C(=O)O	.	.	.	i	.	.
COc1cccc(-c2cnc3c(NC=O)cc(-c4ccoc4)cn23)c1	-0.7%	-9.4%	24.0%	?	11.7%	?
CC[N+](CC)(CC)CCOc1cccc(OCC[N+](CC)(CC)CC)c1OCC[N+](CC)(CC)CC	-2.1%	-2.1%	8.4%	i	-5.5%	19.2%
c1ccc(-c2cn(-c3ccccc3)c3ncnc(N4CCCCC4)c23)cc1	6.6%	.	3.5%	i	3.16µM*	16.1%
CCOCCn1c(COc2ccc(C)cc2)nc2ccccc21	-17.7%	47.0%	9.0%	i	7.08µM*	-24.5%
O=C(NCCc1nnc2n1CCN(CC1CC=CCC1)CC2)c1ccc(F)cc1 (stereo not drawn)	.	.	.	i	.	.
CCn1c(O)c(/C=C2\C=NN=C2c2ccc(C)cc2)sc1=S	-5.7%	2.6%	12.8%	i	56.9%	-7.8%
C[C@]12c3[nH]c4ccc(Cl)cc4c3CCN1C(=O)[C@@H](CC(=O)NCCN1CCOCC1)C[C@@H]2C(=O)N1CCOCC1	-1.9%	8.6%	-2.6%	i	-6.7%	2.6%
CCOc1ccc(NC(=O)c2ccc3c(=O)n4c(nc3c2)CCCCC4)cc1	8.91µM*!	-7.3%	6.3%	i	7.1%	5.9%
Cc1cnc(C)c(-c2cccc3c2OC(CNC(=O)C[C@@H]2C[C@@H](C)NC(=S)N2)C3)n1 (stereo partly drawn)	.	.	.	i	.	.
O=C(Nc1ccc(F)c(F)c1)c1cc(S(=O)(=O)NC2CCCCCC2)ccc1F	-97.4%	.	.	.	?	?
O=C(Nc1ccccc1)C1=C[C@H](c2csc3ccccc23)C[C@H](OCc2ccc(CO)cc2)O1	-20.5%	-12.5%	-8.8%	?	10µM*	?
